A number with no mark means an inactive call. Records with an inconclusive call do not appear. A call without a number means that no potency is given here. The source made the active and inactive calls. Calls come from the whole dose curve; as a rule, active = well fitted curve in the direction sought with a large enough effect; inconclusive = small, poorly fitted or top-dose-only effect, or another doubt; inactive = no such curve, though single readings can be large; an effect the other way counts as inactive or inconclusive.
Legend:
[1] = qHTS for Activators of Parkin Expression: LOPAC Validation Assay (NLuc Reporter) (AID 720572)
Summary of the method: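 Neuronal cells with a Parkin promoter-driven FLuc/NLuc coincidence reporter were treated 24 h at 37 C in 7-point dose response (LOPAC). NLuc luminescence read after FLuc; signals normalized to DMSO and positive control (100%).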

[2] = target: T1, Hexokinase-4 (Homo sapiens) + Glucokinase regulatory protein (Homo sapiens) (UniProt P35557+Q14397); test: qHTS assay for inhibitors of recombinant human GCK-GKRP interaction: Diaphorase-coupled assay (AID 743205)
Summary of the method: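 25 mM Hepes pH 7.6, 5 mM glucose, 0.4 mM ATP, 4 U/ml G6PDH; 10 nM each GST-GCK/FLAG-GKRP. Kinetic fluorescence read, 1/min × 30 min. Normalized: DMSO ± enzyme = max/min.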

[3] = target: T1, Hexokinase-4 (Homo sapiens) + Glucokinase regulatory protein (Homo sapiens); test: qHTS assay for inhibitors of recombinant human GCK-GKRP interaction: ADP-Glo assay (AID 743206)
Summary of the method: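 GST-GCK and FLAG-GKRP (15 nM each in the dispensed mix, with 2 uM S6P) react with 0.4 mM ATP and 5 mM glucose (final) in Hepes pH 7.6 for 60 min at room temperature. ADP is measured by ADP-Glo luminescence.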

[4] = target: T1, Hexokinase-4 (Homo sapiens) + Glucokinase regulatory protein (Homo sapiens); test: qHTS assay for inhibitors of recombinant human GCK-GKRP interaction: HTRF assay (AID 743207)
Summary of the method: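 5 nM GST-GCK + 5 nM FLAG-GKRP + 2 uM S6P, pH 7.1 buffer (25 mM Hepes, 2 mM MgCl2, 25 mM KCl, 1 mM DTT, Tween/BSA); pin-transferred cpd; anti-FLAG XL665/anti-GST K; 60 min RT; HTRF.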

[5] = qHTS Assay for Identifying Gametocytocidal Compounds (AID 743244);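 note: actives lower the fluorescent signal which means gametocytes are killed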; conditions: P. falciparum 3D7 stage III-V gametocytes, alamarBlue, 72 h; max response: hits give low values
Summary of the method: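 Fluorescence at Ex 525/Em 598 nm, recorded 24 h after alamarBlue addition, reports residual metabolic activity of 3D7 gametocytes (stages III–V) following 72 h compound exposure at 37 °C, 5% CO2.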

[6] = NS1 protein of Zika virus - qHTS assay to identify small molecule inhibitors in human HEK 293 cells (AID 1347053); note: series mostly up to about 46 µM; nearly all actives have a fitted effect of over 55% in size
Summary of the method: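 HEK 293 cells pretreated with compound for 1 h, then infected with ZIKV MR766 (MOI 0.5) for 24 h at 37 C. NS1 detected by TR-FRET with two anti-NS1 antibodies; normalized to uninfected (0%) and infected (100%) wells.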

[7] = target: Tyrosine-protein phosphatase non-receptor type substrate 1 (Homo sapiens) + Leukocyte surface antigen CD47 (Homo sapiens) (UniProt P78324+Q08722); test: CD47-SIRPalpha protein protein interaction - Alpha assay qHTS validation (AID 1347059);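 note: bead proximity luminescence from CD47 binding SIRPalpha after compound preincubation with SIRPalpha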
Summary of the method: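 Biotinylated Avi-tagged SIRPalpha (25 nM) preincubated 30 min with compound, then His-tagged CD47 (12.5 nM) added 30 min; AlphaScreen with Ni-NTA acceptor and streptavidin donor beads. PBS pH 7.4, 0.05% IGEPAL, room temperature; 7-point titrations.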

[8] = target: Parathyroid hormone/parathyroid hormone-related peptide receptor (Homo sapiens) (UniProt Q03431); test: qHTS for PTHR1 Agonists: Optimization Screen against the NCGC LOPAC library (AID 1347079);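 note: GloSensor cAMP luminescence in HEK-293 GP2 cells expressing human PTHR1 with IBMX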
Summary of the method: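 Compounds were tested across a qHTS titration. PTHR1-expressing GP2 cells report cAMP rises via GloSensor luminescence after 1 hr compound exposure at 37C with IBMX present.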

[9] = target: N-terminal Xaa-Pro-Lys N-methyltransferase 1 (Homo sapiens) (UniProt Q9BV86); test: qHTS Assay for Inhibitors of N-terminal methyltransferase 1 (NTMT1): LOPAC validation of the NTMT1 SAHH-coupled ThioGlo3 Assay (AID 1347143);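 note: SAH from peptide methylation measured as thiol fluorescence via SAHH coupling and ThioGlo3; potency is the fitted concentration of half-maximal effect; nearly all actives have a fitted effect of over 70% in size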
Summary of the method: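 Recombinant human NTMT1 (125nM) was pre-incubated 1 min at room temperature with compounds over a concentration range, then a mix of 100uM SAM, 10uM SAHH and 15uM ThioGlo3 (concentrations in added reagent) was added. ThioGlo3 fluorescence (ex 340/em 450nm) after 30 min was normalized to the initial reading.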

[10] = tested on: Zika virus NS2B-NS3 protease (unlinked); test: Optimization of GU AMC qHTS for Zika virus inhibitors: Unlinked NS2B-NS3 protease assay (AID 1347151); note: potency is the fitted concentration of half-maximal effect; nearly all actives have a fitted effect of over 80% in size
Summary of the method: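 Unlinked protease (25 nM final); buffer 10 mM Tris-HCl pH 8.0 + 0.01% Tween 20; AMC substrate; 15 min RT, dark; Δfluorescence normalized to no-inhibitor/no-enzyme controls; 4-parameter Hill fit.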

[11] = qHTS to identify inhibitors of the type 1 interferon - major histocompatibility complex class I in skeletal muscle: primary screen against the NCATS LOPAC collection (AID 1347405);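 note: lytic HiBiT luminescence reporting HLA-B protein level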
Summary of the method: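 Immortalized human C25cl48 myoblasts with HiBiT knocked into endogenous HLA-B*08:01 were stimulated with 4.0 ng/ml IFN-beta and given compounds in a 7-point, 1:4.3 titration from 46 uM final; after 24 hrs, lytic HiBiT luminescence was read.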

[12] = qHTS for inhibitors of adenylyl cyclases using a fission yeast platform: a pilot screen against the NCATS LOPAC library (AID 1347410)
Summary of the method: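 Fission yeast qHTS: CHP2027 cells (AC9-GNAS-PDE4D2, fbp1-GFP), 5x10^6 cells/mL working density, EMM + His/Lys/Ura; LOPAC at up to 57 µM final; 18 h dark, 30C; GFP by laser cytometry. DPI positive control, DMSO vehicle.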

[13] = Validation qHTS assay for inhibitors of Activation Induced Cytidine Deaminase (AID): UDG Counterscreen signal (AID 1347427)
Summary of the method: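 Counterscreen read of UDG activity (2 U/mL, 4/3x) in the FRET deamination format with AID (1 uM, 4/3x), DJC20/DJC23 substrates (250 nM, 4x), 4 h at room temperature. NaOH stop, fluorescence at 560 ex/665 em.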

[14] = target: Single-stranded DNA cytosine deaminase (Homo sapiens) (UniProt Q9GZX7); test: Validation qHTS assay for inhibitors of Activation Induced Cytidine Deaminase (AID): AID signal (AID 1347429)
Summary of the method: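 AID and UDG were combined and compounds added at final up to 114 uM, then DJC20/DJC23 FRET substrate was added for 4 hr at room temperature. NaOH was then added for 30 min before fluorescence was read at 540/590 nm.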

[15] = Primary qHTS for inhibitors of La Crosse Virus (LACV) - induced cell death in SH-SY5Y cells (AID 1508616);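 note: top concentration of the series differs between compounds; higher means more rescue of cells from virus-induced death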
Summary of the method: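 Luminescent ATP readout (ATPLite 1step, 5 min room temperature) measured rescue from LACV-induced death after 6 days of infection at 0.01 MOI; normalized to infected DMSO wells and uninfected DMSO wells.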

[16] = target: Calcium and integrin-binding protein 1 (Homo sapiens) (UniProt Q99828); test: Validation qHTS for Identification of Calcium Integrin Binding protein 1 (CIB1) Competitor (AID 1508618)
Summary of the method: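 Fluorescence polarization with 1 uM CIB1-GST and 100 nM FITC-alphaIIb peptide in HEPES pH 7.4, NaCl, 5 mM CaCl2, Tween20. Compounds at up to 114 uM final, preincubated with protein 15 min; read after 15 min more at RT.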

[17] = Primary qHTS for small molecule stabilizers of the endoplasmic reticulum resident proteome: Secreted ER Calcium Modulated Protein (SERCaMP) assay (AID 1508630)
Summary of the method: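 GLuc-SERCaMP-expressing SH-SY5Y cells, pretreated 16 h with compound, are challenged with thapsigargin to empty ER calcium stores; after 4 h, coelenterazine is added directly to the medium and luminescence is imaged.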

[18] = target: Rap guanine nucleotide exchange factor 3 (Homo sapiens) (UniProt O95398); test: Confirmatory qHTS for agonist of cAMP-regulated guanine nucleotide exchange factor 3 (EPAC1) (AID 1645881);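 note: EPAC1 catalysed release of BODIPY-GDP from Rap1B seen as fluorescence loss; nearly all actives have a fitted effect of over 75% in size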
[19] = target: Rap guanine nucleotide exchange factor 4 (Homo sapiens) (UniProt Q8WZA2); test: Confirmatory qHTS for agonist of cAMP-regulated guanine nucleotide exchange factor 4 (EPAC2) (AID 1645884);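 note: nucleotide exchange releases bodipy-GDP from Rap1 and this lowers its fluorescence; nearly all actives have a fitted effect of over 65% in size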
[20] = target: Rap guanine nucleotide exchange factor 4 (Homo sapiens) (UniProt Q8WZA2); test: Confirmatory qHTS for antagonist of cAMP-regulated guanine nucleotide exchange factor 4 (EPAC2) (AID 1645885); note: nearly all actives have a fitted effect of over 25% in size
[21] = target: Glutathione peroxidase 1 (Homo sapiens) (UniProt P07203); test: Primary qHTS Assay for Inhibitors of Recombinant Selenoprotein Glutathione Peroxidase 1 (GPX1) (AID 1845191); note: nearly all actives have a fitted effect of over 65% in size
Summary of the method: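 GR-coupled assay: compounds preincubated 30 min at room temperature with GPX1, then reaction started with CHP; final 10 nM GPX1, 1 mM GSH, 0.5 mM CHP, 0.5 mM NADPH, 100 nM GR, 0.01% BSA, pH 7.5 Tris buffer. NADPH fluorescence (340/450 nm) read at 0 and 15 min.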

[22] = target: Phospholipid hydroperoxide glutathione peroxidase GPX4 (Homo sapiens) (UniProt P36969); test: Primary qHTS Assay for Inhibitors of Recombinant Selenoprotein Glutathione Peroxidase 4 (GPX4) (AID 1845192); conditions: outcome: dose series up to 50 µM unless noted; note: series mostly up to about 50 µM; nearly all actives have a fitted effect of over 65% in size
Summary of the method: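 GR-coupled assay: recombinant GPX4 preincubated 30 min with compound at room temperature; final 200 nM GPX4, 1 mM GSH, 0.5 mM cumene hydroperoxide, 0.5 mM NADPH, 100 nM GR, 0.01% BSA, pH 7.5 Tris. NADPH fluorescence (340/450 nm) read at 0 and 15 min.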

T1 sequence (P35557 whole entry, looked up): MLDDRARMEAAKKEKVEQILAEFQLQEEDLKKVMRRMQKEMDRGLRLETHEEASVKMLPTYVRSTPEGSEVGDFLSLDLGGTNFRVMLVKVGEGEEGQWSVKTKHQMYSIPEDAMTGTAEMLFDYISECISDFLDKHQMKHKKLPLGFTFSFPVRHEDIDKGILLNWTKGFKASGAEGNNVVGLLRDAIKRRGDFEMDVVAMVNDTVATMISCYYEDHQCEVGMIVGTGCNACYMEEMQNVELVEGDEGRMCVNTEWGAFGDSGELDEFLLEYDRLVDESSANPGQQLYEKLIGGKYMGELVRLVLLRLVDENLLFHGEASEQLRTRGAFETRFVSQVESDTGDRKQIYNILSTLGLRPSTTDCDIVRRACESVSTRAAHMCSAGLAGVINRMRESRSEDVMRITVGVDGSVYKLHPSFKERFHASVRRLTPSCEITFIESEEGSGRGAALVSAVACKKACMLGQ
T1 sequence (Q14397 whole entry, looked up): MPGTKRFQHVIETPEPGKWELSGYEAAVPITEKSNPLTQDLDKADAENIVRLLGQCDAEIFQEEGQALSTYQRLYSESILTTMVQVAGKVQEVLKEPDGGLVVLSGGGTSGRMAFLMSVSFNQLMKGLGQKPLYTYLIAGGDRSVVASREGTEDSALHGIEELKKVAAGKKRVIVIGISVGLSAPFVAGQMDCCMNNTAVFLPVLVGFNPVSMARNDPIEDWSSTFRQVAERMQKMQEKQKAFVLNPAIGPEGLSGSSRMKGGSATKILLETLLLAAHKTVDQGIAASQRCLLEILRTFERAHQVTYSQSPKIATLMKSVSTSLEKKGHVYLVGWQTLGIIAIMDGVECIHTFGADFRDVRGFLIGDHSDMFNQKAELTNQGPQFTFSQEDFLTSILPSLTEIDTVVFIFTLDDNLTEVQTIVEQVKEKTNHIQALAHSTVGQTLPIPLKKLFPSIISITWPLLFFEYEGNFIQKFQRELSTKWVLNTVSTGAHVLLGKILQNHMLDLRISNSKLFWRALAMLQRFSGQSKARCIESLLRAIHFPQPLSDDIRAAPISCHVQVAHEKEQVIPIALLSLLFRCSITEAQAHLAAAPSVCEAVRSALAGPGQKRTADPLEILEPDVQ
Sequence of Rap guanine nucleotide exchange factor 4 (Homo sapiens) (Q8WZA2 whole entry, looked up): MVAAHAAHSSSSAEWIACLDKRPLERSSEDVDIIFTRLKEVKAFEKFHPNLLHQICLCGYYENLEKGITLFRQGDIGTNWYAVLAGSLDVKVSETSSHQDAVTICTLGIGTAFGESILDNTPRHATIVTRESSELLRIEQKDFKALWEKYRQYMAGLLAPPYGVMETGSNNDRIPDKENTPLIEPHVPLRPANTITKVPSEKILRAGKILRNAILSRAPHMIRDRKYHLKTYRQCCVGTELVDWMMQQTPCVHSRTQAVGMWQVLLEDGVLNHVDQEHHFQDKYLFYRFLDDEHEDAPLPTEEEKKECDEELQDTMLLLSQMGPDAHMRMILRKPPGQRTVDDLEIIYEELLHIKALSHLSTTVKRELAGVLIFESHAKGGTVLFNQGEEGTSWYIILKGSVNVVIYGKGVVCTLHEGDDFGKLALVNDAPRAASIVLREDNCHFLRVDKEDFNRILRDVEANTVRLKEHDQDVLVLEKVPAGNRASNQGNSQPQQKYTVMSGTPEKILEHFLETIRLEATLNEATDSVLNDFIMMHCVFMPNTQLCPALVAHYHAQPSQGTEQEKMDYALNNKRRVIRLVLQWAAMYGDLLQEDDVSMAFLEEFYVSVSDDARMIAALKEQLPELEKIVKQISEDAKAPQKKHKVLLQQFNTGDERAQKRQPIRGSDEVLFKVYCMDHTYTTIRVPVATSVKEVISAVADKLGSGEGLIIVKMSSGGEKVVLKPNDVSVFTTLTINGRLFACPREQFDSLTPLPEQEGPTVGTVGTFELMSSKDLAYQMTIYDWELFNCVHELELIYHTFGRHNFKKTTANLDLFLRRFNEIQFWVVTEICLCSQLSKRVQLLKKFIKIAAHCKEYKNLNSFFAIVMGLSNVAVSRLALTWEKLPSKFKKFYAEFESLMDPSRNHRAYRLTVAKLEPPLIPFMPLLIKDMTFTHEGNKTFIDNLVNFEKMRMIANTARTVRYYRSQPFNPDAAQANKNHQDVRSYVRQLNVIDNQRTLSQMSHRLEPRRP
Sequence of Calcium and integrin-binding protein 1 (Homo sapiens) (Q99828 whole entry, looked up): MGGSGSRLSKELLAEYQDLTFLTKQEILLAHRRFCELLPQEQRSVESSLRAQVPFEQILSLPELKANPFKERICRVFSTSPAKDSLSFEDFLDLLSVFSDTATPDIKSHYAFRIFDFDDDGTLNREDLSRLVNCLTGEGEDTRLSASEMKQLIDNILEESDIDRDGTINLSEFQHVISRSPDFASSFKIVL
Sequence of Phospholipid hydroperoxide glutathione peroxidase GPX4 (Homo sapiens) (P36969 whole entry, looked up): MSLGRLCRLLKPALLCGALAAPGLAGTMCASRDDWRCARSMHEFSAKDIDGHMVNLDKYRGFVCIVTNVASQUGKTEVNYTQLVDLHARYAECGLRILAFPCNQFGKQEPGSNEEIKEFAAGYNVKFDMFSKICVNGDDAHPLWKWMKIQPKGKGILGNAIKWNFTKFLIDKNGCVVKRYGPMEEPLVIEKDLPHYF
Sequence of Tyrosine-protein phosphatase non-receptor type substrate 1 (Homo sapiens) + Leukocyte surface antigen CD47 (Homo sapiens) (P78324 whole entry, looked up): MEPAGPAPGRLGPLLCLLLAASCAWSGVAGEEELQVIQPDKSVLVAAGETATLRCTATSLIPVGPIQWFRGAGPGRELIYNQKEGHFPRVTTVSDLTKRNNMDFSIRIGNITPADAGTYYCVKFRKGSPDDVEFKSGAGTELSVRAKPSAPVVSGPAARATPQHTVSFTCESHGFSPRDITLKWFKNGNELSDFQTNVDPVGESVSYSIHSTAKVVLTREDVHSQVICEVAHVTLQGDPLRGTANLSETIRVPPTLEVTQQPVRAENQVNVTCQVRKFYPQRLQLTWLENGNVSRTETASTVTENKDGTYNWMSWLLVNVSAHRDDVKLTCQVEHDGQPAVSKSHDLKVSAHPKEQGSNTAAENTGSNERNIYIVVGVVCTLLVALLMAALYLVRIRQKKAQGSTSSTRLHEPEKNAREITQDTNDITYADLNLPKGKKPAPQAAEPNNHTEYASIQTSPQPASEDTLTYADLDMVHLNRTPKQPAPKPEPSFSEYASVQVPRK
Sequence of Tyrosine-protein phosphatase non-receptor type substrate 1 (Homo sapiens) + Leukocyte surface antigen CD47 (Homo sapiens) (Q08722 whole entry, looked up): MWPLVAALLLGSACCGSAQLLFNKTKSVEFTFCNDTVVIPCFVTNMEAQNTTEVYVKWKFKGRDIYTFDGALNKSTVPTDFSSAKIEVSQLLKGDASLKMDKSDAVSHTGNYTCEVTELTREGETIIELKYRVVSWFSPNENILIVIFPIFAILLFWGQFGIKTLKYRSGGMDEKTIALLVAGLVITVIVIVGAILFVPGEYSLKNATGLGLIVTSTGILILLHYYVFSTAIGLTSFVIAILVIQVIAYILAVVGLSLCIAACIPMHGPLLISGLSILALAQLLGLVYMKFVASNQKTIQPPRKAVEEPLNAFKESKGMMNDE
Sequence of Glutathione peroxidase 1 (Homo sapiens) (P07203 whole entry, looked up): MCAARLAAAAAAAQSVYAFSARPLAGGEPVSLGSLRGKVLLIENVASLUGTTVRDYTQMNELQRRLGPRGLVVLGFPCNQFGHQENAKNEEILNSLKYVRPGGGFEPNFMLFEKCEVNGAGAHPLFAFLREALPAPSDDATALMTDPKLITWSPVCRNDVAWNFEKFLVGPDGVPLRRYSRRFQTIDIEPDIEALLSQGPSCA
Sequence of Parathyroid hormone/parathyroid hormone-related peptide receptor (Homo sapiens) (Q03431 whole entry, looked up): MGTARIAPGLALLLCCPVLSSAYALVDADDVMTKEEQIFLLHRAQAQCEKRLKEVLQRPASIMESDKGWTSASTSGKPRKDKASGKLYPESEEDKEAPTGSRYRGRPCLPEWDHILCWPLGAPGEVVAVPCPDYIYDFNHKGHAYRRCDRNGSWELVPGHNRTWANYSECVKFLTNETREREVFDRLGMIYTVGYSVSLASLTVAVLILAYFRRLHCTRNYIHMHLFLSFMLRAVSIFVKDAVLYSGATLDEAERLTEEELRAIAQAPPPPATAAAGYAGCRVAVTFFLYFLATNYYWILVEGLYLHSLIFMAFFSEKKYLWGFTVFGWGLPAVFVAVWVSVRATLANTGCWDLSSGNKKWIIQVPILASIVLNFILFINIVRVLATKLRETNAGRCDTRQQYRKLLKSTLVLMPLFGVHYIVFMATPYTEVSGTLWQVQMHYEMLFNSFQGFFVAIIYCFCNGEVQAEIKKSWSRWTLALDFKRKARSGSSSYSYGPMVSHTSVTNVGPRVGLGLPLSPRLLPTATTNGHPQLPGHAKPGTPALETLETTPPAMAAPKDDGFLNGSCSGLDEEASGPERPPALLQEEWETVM
Sequence of N-terminal Xaa-Pro-Lys N-methyltransferase 1 (Homo sapiens) (Q9BV86 whole entry, looked up): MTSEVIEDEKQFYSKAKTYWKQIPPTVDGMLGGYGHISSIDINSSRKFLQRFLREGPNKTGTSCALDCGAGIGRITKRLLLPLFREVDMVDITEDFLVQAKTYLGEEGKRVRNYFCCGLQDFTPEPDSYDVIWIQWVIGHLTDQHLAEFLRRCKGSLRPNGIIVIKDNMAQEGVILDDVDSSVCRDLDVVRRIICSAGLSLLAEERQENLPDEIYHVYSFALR
Sequence of Single-stranded DNA cytosine deaminase (Homo sapiens) (Q9GZX7 whole entry, looked up): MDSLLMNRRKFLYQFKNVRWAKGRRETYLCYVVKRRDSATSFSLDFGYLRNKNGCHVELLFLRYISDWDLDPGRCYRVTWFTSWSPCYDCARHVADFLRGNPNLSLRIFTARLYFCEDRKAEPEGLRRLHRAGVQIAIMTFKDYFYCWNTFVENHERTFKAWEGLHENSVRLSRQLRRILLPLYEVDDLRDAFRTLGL

With `N#C/C(=C\c1ccc(O)c(O)c1)C(=O)Nc1ccccc1` the outcome [1] was “inactive”, the outcome [2] was “inactive” and the outcome [3] was “inactive”. For the same molecule, the outcome [4] was “inactive”, the max response [5] was 12.5% and the outcome [6] was “inactive”. The Potency [7] was “inactive”, the outcome [8] was “inactive” and the Potency [9] was 39.8 µM (active). For the same molecule, the Potency [10] was 3.36 µM (active), the Potency [11] was “inactive” and the outcome [12] was “inactive”. For the same molecule, the outcome [13] was “inactive”, the Potency [14] was “inactive” and the outcome [15] was “inactive”. For the same molecule, the outcome [16] was “inactive”, the Potency [17] was “inactive” and the outcome [18] was “inactive”. The outcome [19] was “inactive”, the Potency [20] was “inactive” and the Potency [21] was “inactive”. The Potency [22] was “inactive”.
